Assay outcomes (PubChem)
Most compounds without a hit are left out; they make up all but 7.6% or so of the library.
KB-3-1 tox = KB-3-1 parental cell cytotoxicity; AID 1347075; 400,000 tested, 1.4% active; Potency, µM (titrated, usually from 46.1 µM), hits mostly cytotoxic; KB-3-1 viability, CellTiter-Glo ATP luminescence, 72 h; note: potency is the fitted concentration of half-maximal effect; % is set by controls: 0 for no effect and ±100 for the full control effect; nearly all actives have a fitted effect of over 60% in size
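Multi-concentration cytotoxicity screen in KB-3-1 cells grown in DMEM lacking phenol red with 10% FBS. After 72 h at 37 °C with compound, ATP-dependent luminescence was recorded.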
SW480 rerep = induces DNA re-replication in SW480 colon adenocarcinoma cells; SW480 DNA re-replication, Hoechst DNA content imaging, 48 h; Potency, µM (top dose mostly 46.1 µM), inactives show top-dose re-replication activation, hits mostly activators; 340,000 tested, 1.8% active; AID 624297; note: potency is the fitted concentration of half-maximal effect; % of control where 0% means no effect; nearly all actives have a fitted effect of over 55% in size
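Image-based read-out: total Hoechst fluorescence of nuclei (405 nm excitation, 500-530 nm emission), with hits raising the fraction of high-intensity nuclei. SW480 colon cells incubated 48 hr with compounds at 37 C.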
KCNH2 3.1 inh = blocks the human KCNH2 3.1 channel isoform; U2OS KCNH2 3.1, thallium flux FluxOr; active compounds read low; activity change, % (tested at about 1.8 µM); 340,000 tested, 0.95% active; AID 720553;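 active = maximum activity change below -70%; inconclusive = maximum activity change from -70% to -50%; inactive = maximum activity change above -50%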;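 note: thallium influx rate constant from kinetic fluorescence after stimulation buffer; % is set by controls: 0 for no effect and ±100 for the full control effect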
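U2OS cells transduced with KCNH2 3.1 mutant virus (1.77 x 10^8 /mL, 4 h), plated overnight at 37 C, loaded 45 min with FluxOr dye plus Red40 quencher. Thallium flux rate constant from kinetic reads after stimulation buffer, normalised to controls.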
KB-V1 cytotox = kills drug-selected multidrug resistant KB-V1 cells | KB-V1 MDR cells viability, CellTiter-Glo, 72 h | Potency, µM (titrated, usually from 46.1 µM), most hits filed as cytotoxic | 400,000 tested, 3.4% active | AID 1347076; note: potency is the fitted concentration of half-maximal effect; % is set by controls: 0 for no effect and ±100 for the full control effect; nearly all actives have a fitted effect of over 60% in size
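Cytotoxicity toward P-gp-expressing KB-V1 cells was determined as loss of CellTiter-Glo luminescence after 72 h at 37 degrees C. Compounds were tested in quantitative HTS format across a concentration range, with curves fitted to normalized data.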
MCF10A rerep = induces DNA re-replication in MCF 10a normal breast cells | 350,000 tested, 2.9% active | MCF 10A DNA re-replication, Hoechst nuclear intensity, 48 h | Potency, µM (highest dose often 46.1 µM), for the others: at the top dose activity, positive = re-replication, actives largely listed as activators | AID 624296; note: potency is the fitted concentration of half-maximal effect; % of control where 0% means no effect; nearly all actives have a fitted effect of over 50% in size
hERG WT inh = inhibitors of human wildtype KCNH2 potassium channel | activity change, % at 1.84 µM | 340,000 tested, 0.37% active | U2OS, BacMam KCNH2, thallium flux FluxOr; active compounds read low | Q12809 | AID 720551;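 active = maximum activity change below -70%; inconclusive = maximum activity change between -70% and -50%; inactive = maximum activity change above -50%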; note: % is set by controls: 0 for no effect and ±100 for the full control effect
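U2OS cells transduced with wild-type KCNH2 virus are loaded with FluxOr dye for 45 min, and thallium flux is measured in kinetic reads before and after stimulation buffer. Rate constants are normalized to DMSO controls.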
Numbers without * were called inactive; i = inactive; ? = inconclusive; . = not tested or not shown; [ ] = dose if it differs, or a comment. Unless noted, calls come from the whole dose curve; as a rule, active = well fitted curve in the direction sought with a large enough effect; inconclusive = small, poorly fitted or top-dose-only effect, or another doubt; inactive = no such curve, though single readings can be large; an effect the other way counts as inactive or inconclusive.

SMILES | KB-3-1 tox | SW480 rerep | KCNH2 3.1 inh | KB-V1 cytotox | MCF10A rerep | hERG WT inh
Cc1cc(-c2ccc(C)c(S(=O)(=O)NCC3CCN(Cc4ccc(F)cc4)CC3)c2)on1 | ? | 2.91µM* | -3.0 | i | 12.6% | -9.7
CCCCOC(=O)c1cc(-c2ccc(/C=N/n3cnnc3)o2)ccc1Cl | i | 2.1% | 0.7 | 18.4µM* | -2.9% | 2.2
COc1cccc(C(=O)c2cn(CC(=O)Nc3ccc4c(c3)OCCO4)c3nc(C)ccc3c2=O)c1 | i | . | . | i | . | .
Cc1ccc(NC(=O)c2cc3ccccc3oc2=N)cc1 | i | ? | -3.9 | i | -1.3% | -2.4
Cn1c(SCC(=O)NCC2CCCO2)ncc(C(=O)Nc2ccccc2)c1=O (stereo not drawn) | i | 21.7% | -8.9 | ? | ? | 2.9
Cc1cc(C)cc(Nc2cnn(C34CC5CC(CC(CC(=O)O)(C5)C3)C4)c(=O)c2Cl)c1 | i | ? | -2.6 | i | 23.1µM* | 9.7
CN(C)S(=O)(=O)N1CCC(Oc2ccc(C(=O)N3C[C@@H]4CCC[C@H]3C4)cc2)CC1 | i | 4.2% | 8.3 | 9.2µM* | 5.4% | 4.7
CC(=O)c1ccc2noc(-c3cccc(F)c3)c2c1 | i | 1.1% | -82.8* | i | 2.1% | 6.8
NC(=S)NN=CCn1cc([N+](=O)[O-])c(=O)[nH]c1=O | i | ? | -4.6 | i | -1.0% | 4.1
CC1CCCN(C(=O)Cc2cn(Cc3cccc(Cl)c3)c3ccccc23)C1 (stereo not drawn) | i | 5.8% | 3.0 | ? | ? | -4.6
O=C(COC(=O)c1cc(-c2cccc3ccccc23)nc2ccccc12)NC1CCS(=O)(=O)C1 (stereo not drawn) | i | 7.5% | 13.4 | i | 15.7% | -3.4
CC(=O)C1=C(C)OC(N)=C(C#N)C1c1cc2cccc(C)c2nc1Cl (stereo not drawn) | i | -6.0% | 4.4 | i | 2.3% | 4.8
CC(=O)c1ccc(N2CCN(C(=O)COc3ccc4c(c3)CCC4)CC2)cc1 | i | -5.8% | -31.9 | i | -31.5% | 12.1
CCc1ccc(C(=O)CN2C(=O)NC3(CCCCCC3)C2=O)cc1 | i | 9.8% | -5.5 | i | ? | 1.6
O=C(CN(Cc1ccco1)Cc1ccco1)Nc1cc(S(=O)(=O)N2CCCCC2)ccc1Cl | ? | 3.1% | -13.6 | i | 14.4% | 1.2
CCC(=O)N1CCc2cc(S(=O)(=O)N(CC)c3cccc(C)c3)ccc21 | i | -7.9% | -2.4 | i | 18.3% | -3.0
O=C1/C(=C/c2ccc(Br)cc2)Oc2cc(O)ccc21 | i | ? | -4.2 | ? | 14.6µM* | -3.1
CCOC(=O)N1CCN(Cc2cc(Cl)c3cccnc3c2O)CC1 | ? | 4.61µM* | 23.5 | i | ? | -4.1
Oc1ccc(/C=C/c2ccnc3ccccc23)cc1 | ? | 18.5% | -6.8 | i | 20.6µM* | -7.6
CC1CCc2c(sc3nnn(Cc4ccc(F)cc4)c(=O)c23)C1 (stereo not drawn) | i | . | . | i | . | .
COc1cc(CN2CCC(Cc3ccccc3)CC2)c([N+](=O)[O-])cc1OC | i | -1.2% | -13.6 | i | -2.1% | 11.5
Cc1[nH]c(-c2ccc(F)cc2)cc1C(=O)N1CCN(c2cccc(Cl)c2)CC1 | i | ? | -37.5 | ? | 9.2µM* | 14.8
O=C(COC(=O)c1cccc(S(=O)(=O)N2CCCC2)c1)Nc1cccc(Br)c1 | i | . | 0.7 | i | . | 8.5
COc1ccc(N(Cc2cc(=O)[nH]c3ccccc23)C(=O)CCl)cc1 | ? | 3.26µM* | 0.6 | ? | ? | -8.0
CNC(=O)C1CCC(Cn2c(=O)c3sccc3n(CC(=O)Nc3ccc(C)c(C)c3)c2=O)CC1 (stereo not drawn) | i | . | . | ? | . | .
COc1ccc(-c2n[nH]c(C)c2-c2cscn2)c(O)c1 | i | 0.7% | 9.5 | i | 5.3% | -5.3
CN1CC(c2ccc(Cl)c(Cl)c2)[C@@]2(COc3ccccc3C2=O)[C@@]12C(=O)Nc1ccccc12 (stereo partly drawn) | ? | ? | -21.4 | 9.2µM* | 16.4µM* | -28.0
Fc1ccc(N2CCN(c3nc(-c4ccco4)cc(C(F)(F)F)n3)CC2)cc1 | i | -9.1% | -7.7 | i | ? | 0.8
